Laboratory results from PubChem BioAssay (EPA / NIEHS).
Several values for one entry are separate records, joined by “and”; a condition that tells them apart may be missing. Equal values may be shown once. Results filed as inconclusive are left out. Some structures have more than one record in an assay (separate samples or runs), and their calls can disagree. Activity calls are given as the source filed them. Rule for the calls, unless noted: active = hit-call score of the fitted dose curve at least 0.9, where 1 is the maximum; inconclusive = response in the unintended direction; inactive = score below 0.9.

Assays:
[1] = target: Estrogen receptor (Homo sapiens) (UniProt P03372); assay: ATG_ERa_TRANS: Attagene TRANS-FACTORIAL HepG2 Assay for human Estrogen Receptor alpha (ERa) (AID 2282970); conditions: HepG2 Attagene TRANS ERa GAL4 reporter, mRNA
In short: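 Human liver HepG2, transient transfection of multiple GAL4-UAS reporter units; TRANS format (exogenous NR-Gal4 chimera). 24 h dosing. Readout: reporter mRNA, RT-PCR, 6-FAM primer extension, HpaI digest, capillary electrophoresis. Positive direction vs DMSO.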

[2] = target: X-box-binding protein 1 (Homo sapiens) (UniProt P17861); assay: ATG_Xbp1_CIS: Attagene CIS-FACTORIAL HepG2 Assay for human X-box Binding Protein 1 (XBP1) (AID 2282972; active = hit-call score of the fitted dose curve at least 0.9, where 1 is the maximum; inactive = score below 0.9); conditions: HepG2 XBP1 cis-element reporter, Attagene multiplex; actives raise or lower the signal
In short: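 HepG2 cells transiently transfected with multiple cis-element reporter units report endogenous TF activity; 24 h exposure, then reporter mRNA measured by RT-PCR, 6-FAM labelling, HpaI digestion and capillary electrophoresis. Bidirectional fitting versus DMSO.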

[3] = target: Glucocorticoid receptor (Homo sapiens) (UniProt P04150); assay: ATG_GR_TRANS: Attagene TRANS-FACTORIAL HepG2 Assay for human Glucocorticoid Receptor (GR) (AID 2282978); conditions: HepG2 Attagene TRANS GR reporter, mRNA transcription;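 note: activators score as hits since higher reporter transcript over DMSO is fitted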
In short: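 Reporter transcript levels, detected by fluorescence after RT-PCR and capillary electrophoresis, served as the endpoint. HepG2 cells bearing transfected GAL4-UAS reporters responsive to NR-GAL4 chimeras were incubated with compound 24 h; DMSO defined baseline.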

[4] = target: Bile acid receptor (Homo sapiens) (UniProt Q96RI1); assay: ATG_FXR_TRANS: Attagene TRANS-FACTORIAL HepG2 Assay for Farnesoid X Receptor (FXR) (AID 2282979); conditions: HepG2 Attagene TRANS FXR-GAL4 reporter transcription;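 note: hits raise reporter mRNA above DMSO so AC50 marks FXR activation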
In short: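 Transient transfection of HepG2 with multiplexed GAL4-UAS reporter units; exogenous FXR-GAL4 chimera. Dose 24 h → TriZol RNA → oligo(dT) RT → PCR, 6-FAM primer extension, HpaI cut → CE. Gain vs DMSO.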

[5] = target: Oxysterols receptor LXR-alpha (Homo sapiens) (UniProt Q13133); assay: ATG_LXRa_TRANS: Attagene TRANS-FACTORIAL HepG2 Assay for human Liver X Receptor alpha (LXRa) (AID 2282980); conditions: HepG2 Attagene TRANS reporter, LXRa transactivation
In short: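 Transfect HepG2 with GAL4-UAS multiplex reporter constructs (TRANS format, chimeric receptor-GAL4); treat 24 h; extract RNA, reverse-transcribe, PCR-amplify, FAM-label, HpaI-digest; resolve fragments by capillary electrophoresis. Upward response vs DMSO.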

[6] = target: Oxysterols receptor LXR-beta (Homo sapiens) (UniProt P55055); assay: ATG_LXRb_TRANS: Attagene TRANS-FACTORIAL HepG2 Assay for human Liver X Receptor beta (LXRb) (AID 2282981); conditions: HepG2 Attagene TRANS GAL4-LXRb reporter, mRNA
In short: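 HepG2 cells transiently transfected with multiple reporter transcription units carrying chimeric NR-Gal4 proteins acting on GAL4-UAS reporters; compound exposure 24 h. Reporter mRNA quantified by RT-PCR, 6-FAM labelling, HpaI digestion and capillary electrophoresis; gain of signal versus DMSO.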

[7] = ATG_M_06_TRANS: Attagene TRANS-FACTORIAL HepG2 Assay for M06 Transcription Factor (Internal Marker) (AID 2282983); conditions: HepG2 Attagene TRANS M06 internal marker reporter
In short: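 Transfect HepG2 with MRTUs → dose compounds 24 h → isolate RNA, oligo(dT) RT → PCR with reporter primers → 6-FAM primer extension → HpaI digest → CE fragment analysis. Positive direction vs DMSO.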

[8] = target: Nuclear receptor subfamily 4 group A member 2 (Homo sapiens) (UniProt P43354); assay: ATG_NURR1_TRANS: Attagene TRANS-FACTORIAL HepG2 Assay for human Nuclear Receptor Related Protein 1 (NURR1) (AID 2282985); conditions: HepG2 Attagene TRANS reporter, mRNA readout
In short: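 HepG2 cells transiently transfected with GAL4-UAS reporter units and chimeric NR-Gal4 constructs; chemical exposure 24 h. Reporter mRNA quantified by RT-PCR, fluorescent labelling and capillary electrophoresis; gain of signal fitted relative to DMSO baseline.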

[9] = target: Nuclear respiratory factor 1 (Homo sapiens) (UniProt Q16656); assay: ATG_NRF1_CIS: Attagene CIS-FACTORIAL HepG2 Assay for human Nuclear Respiratory Factor 1 (NRF1) Orphan Gene (AID 2282987; active = hit-call score of the fitted dose curve at least 0.9, where 1 is the maximum; inactive = score below 0.9); conditions: HepG2 NRF1 cis-element reporter, Attagene multiplex; actives raise or lower the signal
In short: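 Cells (HepG2, transient MRTU transfection) are exposed to compound for 24 h, then RNA isolated and reporter mRNA amplified and fluorescently labelled. Fragments are separated by capillary electrophoresis; signal change is fitted bidirectionally relative to DMSO.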

[10] = ATG_NFI_CIS: Attagene CIS-FACTORIAL HepG2 Assay for human Nuclear Factor I (NFI) (AID 2282989; active = hit-call score of the fitted dose curve at least 0.9, where 1 is the maximum; inactive = score below 0.9); conditions: HepG2 cis-regulatory reporter, NFI response element transcription; actives raise or lower the signal
In short: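 Cells: human liver HepG2, transiently transfected with promoter-regulated reporter transcription units. Exposure 24 h. Detection: fluorescent RT-PCR products separated by capillary electrophoresis, normalised to DMSO negative control.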

[11] = target: Myc proto-oncogene protein (Homo sapiens) (UniProt P01106); assay: ATG_Myc_CIS: Attagene CIS-FACTORIAL HepG2 Assay for human Myelocytomatosis (Myc) Proto-Oncogene Transcription Factor (AID 2282990; active = hit-call score of the fitted dose curve at least 0.9, where 1 is the maximum; inactive = score below 0.9); conditions: HepG2, Attagene cis-reporter transcription factor activity; actives raise or lower the signal
In short: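 Multiplexed cis-reporter transcription in HepG2 cells after 24 h chemical treatment. Reporter mRNA measured by RT-PCR and capillary electrophoresis fluorescence; activity fitted bidirectionally against DMSO control.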

[12] = ATG_M_19_TRANS: Attagene TRANS-FACTORIAL HepG2 Assay for M19 Transcription Factor (Internal Marker) (AID 2282974); conditions: HepG2 Attagene TRANS-FACTORIAL M19 internal marker reporter
In short: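 Reporter mRNA induction was measured in transfected HepG2 cells 24 h after dosing. Endpoint fitted upward relative to DMSO and serves as a background control within the multiplexed TRANS panel.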

[13] = target: Transcriptional activator Myb (Homo sapiens) (UniProt P10242); assay: ATG_Myb_CIS: Attagene CIS-FACTORIAL HepG2 Assay for human Myeloblastosis (Myb) Proto-Oncogene Transcription Factor (AID 2282986; active = hit-call score of the fitted dose curve at least 0.9, where 1 is the maximum; inactive = score below 0.9); conditions: HepG2 Attagene CIS-FACTORIAL Myb reporter transcription; actives raise or lower the signal
In short: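 Transiently transfected HepG2 cells, treated 24 h. Reporter mRNA quantified by RT-PCR/capillary electrophoresis; bidirectional fit relative to DMSO.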

[14] = ATG_M_32_TRANS: Attagene TRANS-FACTORIAL HepG2 Assay for M32 Transcription Factor (Internal Marker) (AID 2282984); conditions: HepG2 Attagene TRANS M32 internal marker reporter;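 note: transcript level of a background control reporter unit measured by RT-PCR and capillary electrophoresis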
In short: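 HepG2 cells transiently transfected with multiple GAL4-UAS reporter transcription units, dosed for 24 hours; reporter mRNA quantified by RT-PCR, 6-FAM primer extension, HpaI digestion and capillary electrophoresis. Gain-of-signal fitted versus DMSO baseline; internal background-control marker.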

[15] = ATG_GAL4_TRANS: Attagene TRANS-FACTORIAL HepG2 Assay for GAL4 (Internal Marker) (AID 2282976); conditions: HepG2 Attagene TRANS GAL4 internal marker reporter
In short: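 First, HepG2 cells were transfected with reporter units under GAL4-UAS control. Next, they were treated with chemical for 24 h. Finally, RNA was reverse-transcribed, PCR-amplified, FAM-labelled and resolved by capillary electrophoresis, with induction scored against DMSO.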

[16] = target: Hepatocyte nuclear factor 4-alpha (Homo sapiens) (UniProt P41235); assay: ATG_HNF4a_TRANS: Attagene TRANS-FACTORIAL HepG2 Assay for human Hepatocyte Nuclear Factor 4 alpha (HNF4a) (AID 2282982); conditions: HepG2 HNF4a transactivation reporter, mRNA readout
In short: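 HepG2 cells transiently transfected with multiplexed GAL4-UAS reporter units responsive to chimeric NR-GAL4 proteins; compound exposure 24 h. Reporter mRNA quantified by RT-PCR, 6-FAM labelling, HpaI digestion and capillary electrophoresis; gain of signal versus DMSO baseline.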

[17] = target: Estrogen-related receptor gamma (Homo sapiens) (UniProt P62508); assay: ATG_ERRg_TRANS: Attagene TRANS-FACTORIAL HepG2 Assay for human Estrogen-Related Receptor gamma (ERRg) (AID 2282977); conditions: HepG2 Attagene TRANS reporter, ERRg transactivation;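 note: hits increase reporter signal over DMSO so potencies reflect activators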
In short: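 HepG2 cells transiently transfected with multiplexed GAL4-UAS reporter units and chimeric NR-Gal4 constructs were exposed to test chemicals for 24 h. Reporter mRNA was measured by RT-PCR, 6-FAM primer extension, HpaI digestion and capillary electrophoresis; gain-of-signal versus DMSO.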

Measured: AC50

Estrogen receptor (Homo sapiens), sequence (P03372 whole entry, looked up, the tested form may be a part): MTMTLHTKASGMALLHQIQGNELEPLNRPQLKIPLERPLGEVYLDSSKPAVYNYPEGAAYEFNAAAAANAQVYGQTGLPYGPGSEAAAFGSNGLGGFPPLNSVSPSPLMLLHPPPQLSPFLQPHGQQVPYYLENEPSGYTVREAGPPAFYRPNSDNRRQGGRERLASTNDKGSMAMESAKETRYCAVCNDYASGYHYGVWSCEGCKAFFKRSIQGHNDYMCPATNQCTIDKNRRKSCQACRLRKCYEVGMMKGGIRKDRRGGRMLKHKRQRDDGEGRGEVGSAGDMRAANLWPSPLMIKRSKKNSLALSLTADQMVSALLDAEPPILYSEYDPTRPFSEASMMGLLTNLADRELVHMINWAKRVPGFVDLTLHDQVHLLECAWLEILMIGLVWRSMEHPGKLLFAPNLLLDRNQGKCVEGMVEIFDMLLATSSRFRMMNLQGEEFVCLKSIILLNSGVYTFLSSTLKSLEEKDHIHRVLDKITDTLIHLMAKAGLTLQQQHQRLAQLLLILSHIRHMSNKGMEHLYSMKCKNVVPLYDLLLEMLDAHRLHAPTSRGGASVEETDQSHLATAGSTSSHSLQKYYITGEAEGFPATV
Bile acid receptor (Homo sapiens), sequence (Q96RI1 whole entry, looked up, the tested form may be a part): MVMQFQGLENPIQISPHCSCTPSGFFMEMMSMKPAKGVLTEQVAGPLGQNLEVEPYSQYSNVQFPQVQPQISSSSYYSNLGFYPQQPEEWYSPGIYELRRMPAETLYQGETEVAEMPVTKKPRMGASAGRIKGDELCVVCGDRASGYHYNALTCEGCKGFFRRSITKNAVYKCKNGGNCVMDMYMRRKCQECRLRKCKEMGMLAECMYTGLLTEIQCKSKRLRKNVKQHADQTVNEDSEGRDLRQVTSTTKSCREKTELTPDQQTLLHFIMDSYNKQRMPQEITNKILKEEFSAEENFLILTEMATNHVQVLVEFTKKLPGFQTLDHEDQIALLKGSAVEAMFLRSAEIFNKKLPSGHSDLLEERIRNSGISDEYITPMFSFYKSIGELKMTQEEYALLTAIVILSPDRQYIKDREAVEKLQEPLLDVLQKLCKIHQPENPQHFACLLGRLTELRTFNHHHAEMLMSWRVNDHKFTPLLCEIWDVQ
Transcriptional activator Myb (Homo sapiens), sequence (P10242 whole entry, looked up): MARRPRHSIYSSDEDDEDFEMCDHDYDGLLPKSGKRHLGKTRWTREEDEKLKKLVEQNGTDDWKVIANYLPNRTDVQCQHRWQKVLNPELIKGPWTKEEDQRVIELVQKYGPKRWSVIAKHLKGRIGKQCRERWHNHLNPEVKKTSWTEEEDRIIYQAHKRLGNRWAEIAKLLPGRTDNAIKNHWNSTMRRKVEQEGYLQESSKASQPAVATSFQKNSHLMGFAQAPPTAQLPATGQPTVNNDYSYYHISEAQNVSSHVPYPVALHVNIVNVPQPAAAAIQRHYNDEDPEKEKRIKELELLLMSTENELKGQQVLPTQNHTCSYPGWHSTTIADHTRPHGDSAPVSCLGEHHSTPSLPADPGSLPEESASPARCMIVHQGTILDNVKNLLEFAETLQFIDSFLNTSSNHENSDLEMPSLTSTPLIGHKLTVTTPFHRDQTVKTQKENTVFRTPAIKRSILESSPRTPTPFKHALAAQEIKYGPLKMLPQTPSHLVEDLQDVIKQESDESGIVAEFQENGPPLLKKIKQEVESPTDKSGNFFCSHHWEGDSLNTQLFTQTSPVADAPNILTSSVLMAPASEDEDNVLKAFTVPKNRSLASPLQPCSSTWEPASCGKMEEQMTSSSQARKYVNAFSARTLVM
Oxysterols receptor LXR-beta (Homo sapiens), sequence (P55055 whole entry, looked up, the tested form may be a part): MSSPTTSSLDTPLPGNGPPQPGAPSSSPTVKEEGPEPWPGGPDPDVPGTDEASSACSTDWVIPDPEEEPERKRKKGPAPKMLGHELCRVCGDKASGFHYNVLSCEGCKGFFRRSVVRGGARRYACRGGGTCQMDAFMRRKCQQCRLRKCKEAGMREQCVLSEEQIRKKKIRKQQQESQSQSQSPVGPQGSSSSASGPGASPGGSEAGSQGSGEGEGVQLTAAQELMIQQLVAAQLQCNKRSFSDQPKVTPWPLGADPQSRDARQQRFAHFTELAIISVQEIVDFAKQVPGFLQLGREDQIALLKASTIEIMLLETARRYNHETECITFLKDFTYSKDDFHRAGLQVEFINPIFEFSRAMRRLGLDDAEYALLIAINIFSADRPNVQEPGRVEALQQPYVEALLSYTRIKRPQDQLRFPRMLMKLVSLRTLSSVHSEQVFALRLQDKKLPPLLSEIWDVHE
Nuclear respiratory factor 1 (Homo sapiens), sequence (Q16656 whole entry, looked up, the tested form may be a part): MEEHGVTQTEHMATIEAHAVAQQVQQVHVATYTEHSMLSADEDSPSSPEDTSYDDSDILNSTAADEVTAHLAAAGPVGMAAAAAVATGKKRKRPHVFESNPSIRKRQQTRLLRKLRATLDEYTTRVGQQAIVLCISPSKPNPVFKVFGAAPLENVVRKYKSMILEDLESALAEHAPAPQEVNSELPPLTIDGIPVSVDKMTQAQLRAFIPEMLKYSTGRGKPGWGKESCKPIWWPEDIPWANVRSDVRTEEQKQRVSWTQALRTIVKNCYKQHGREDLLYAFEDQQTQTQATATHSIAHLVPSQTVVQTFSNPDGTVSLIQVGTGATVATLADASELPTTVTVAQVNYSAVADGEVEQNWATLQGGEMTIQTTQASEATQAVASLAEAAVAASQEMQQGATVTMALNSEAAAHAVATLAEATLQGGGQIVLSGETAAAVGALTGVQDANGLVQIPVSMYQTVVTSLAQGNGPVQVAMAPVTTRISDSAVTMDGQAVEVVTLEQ
Myc proto-oncogene protein (Homo sapiens), sequence (P01106 whole entry, looked up): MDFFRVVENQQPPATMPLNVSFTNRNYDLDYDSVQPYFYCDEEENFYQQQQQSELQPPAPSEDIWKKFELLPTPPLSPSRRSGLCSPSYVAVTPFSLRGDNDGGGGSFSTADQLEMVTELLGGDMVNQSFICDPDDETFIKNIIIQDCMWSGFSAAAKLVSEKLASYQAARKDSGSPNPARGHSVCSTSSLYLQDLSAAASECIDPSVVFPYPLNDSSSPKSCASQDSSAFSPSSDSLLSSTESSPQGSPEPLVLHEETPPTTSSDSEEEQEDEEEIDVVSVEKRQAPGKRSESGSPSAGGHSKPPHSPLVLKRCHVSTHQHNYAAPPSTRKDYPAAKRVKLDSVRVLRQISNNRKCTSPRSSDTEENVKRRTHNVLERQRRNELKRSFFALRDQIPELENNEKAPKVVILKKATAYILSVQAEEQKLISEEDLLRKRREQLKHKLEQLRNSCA
Glucocorticoid receptor (Homo sapiens), sequence (P04150 whole entry, looked up, the tested form may be a part): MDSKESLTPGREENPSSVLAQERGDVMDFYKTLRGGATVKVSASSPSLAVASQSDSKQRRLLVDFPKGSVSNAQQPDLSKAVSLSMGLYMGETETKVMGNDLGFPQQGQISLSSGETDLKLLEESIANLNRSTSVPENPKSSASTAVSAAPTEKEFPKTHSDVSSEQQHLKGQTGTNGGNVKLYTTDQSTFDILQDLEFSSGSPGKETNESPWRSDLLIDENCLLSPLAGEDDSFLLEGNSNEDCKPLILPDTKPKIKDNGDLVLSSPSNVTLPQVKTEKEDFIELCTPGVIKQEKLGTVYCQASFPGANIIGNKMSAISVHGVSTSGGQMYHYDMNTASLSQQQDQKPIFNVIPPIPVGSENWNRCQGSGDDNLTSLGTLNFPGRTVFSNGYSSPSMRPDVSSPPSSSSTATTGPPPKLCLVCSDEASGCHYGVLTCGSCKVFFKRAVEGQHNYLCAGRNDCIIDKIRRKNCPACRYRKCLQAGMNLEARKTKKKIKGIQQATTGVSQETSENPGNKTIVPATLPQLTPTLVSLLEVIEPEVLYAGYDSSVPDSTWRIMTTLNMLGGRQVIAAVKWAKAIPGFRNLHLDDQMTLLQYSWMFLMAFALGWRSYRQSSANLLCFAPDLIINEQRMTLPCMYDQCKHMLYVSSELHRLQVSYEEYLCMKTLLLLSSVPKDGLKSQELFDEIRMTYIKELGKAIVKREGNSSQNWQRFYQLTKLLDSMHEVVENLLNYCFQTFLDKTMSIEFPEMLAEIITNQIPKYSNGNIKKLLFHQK
X-box-binding protein 1 (Homo sapiens), sequence (P17861 whole entry, looked up): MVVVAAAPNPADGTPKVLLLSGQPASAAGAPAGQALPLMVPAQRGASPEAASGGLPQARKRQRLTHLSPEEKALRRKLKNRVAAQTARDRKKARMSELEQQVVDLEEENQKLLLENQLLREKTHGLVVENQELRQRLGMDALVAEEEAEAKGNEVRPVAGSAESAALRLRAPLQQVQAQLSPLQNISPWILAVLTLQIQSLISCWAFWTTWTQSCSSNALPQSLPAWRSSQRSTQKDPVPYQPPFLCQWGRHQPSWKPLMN
Oxysterols receptor LXR-alpha (Homo sapiens), sequence (Q13133 whole entry, looked up, the tested form may be a part): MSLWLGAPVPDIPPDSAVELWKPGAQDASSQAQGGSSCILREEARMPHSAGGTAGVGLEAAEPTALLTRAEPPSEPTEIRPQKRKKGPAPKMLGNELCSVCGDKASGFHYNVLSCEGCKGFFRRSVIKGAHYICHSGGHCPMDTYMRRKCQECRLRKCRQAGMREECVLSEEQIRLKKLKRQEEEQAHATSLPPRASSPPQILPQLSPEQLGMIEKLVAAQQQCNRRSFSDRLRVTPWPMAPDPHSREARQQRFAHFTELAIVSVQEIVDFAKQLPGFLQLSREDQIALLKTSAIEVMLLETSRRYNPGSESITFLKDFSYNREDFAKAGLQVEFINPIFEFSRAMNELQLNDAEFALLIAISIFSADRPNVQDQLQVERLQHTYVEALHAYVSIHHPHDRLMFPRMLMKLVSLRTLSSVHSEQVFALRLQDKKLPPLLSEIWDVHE

OCC1CCC(CO)CC1 (stereo unspecified)
not listed: [12] | [13] | [14] | [15] | [16] | [17]
inactive: all other assays above

Cc1cc(Cc2cc(C)cc(C(C)(C)C)c2O)c(O)c(C(C)(C)C)c1
active: [2] 25 µM | [13] 25.6 µM | [9] 180 µM | [10] 25.8 µM | [11] 136 µM
inactive: [1] | [12] | [5] | [6] | [7]

NC(=NCCCCCCN=C(N)/N=C(\N)Nc1ccc(Cl)cc1)/N=C(\N)Nc1ccc(Cl)cc1
inactive: [1] | [2] | [3] | [5] | [6] | [14] | [8] | [13] | [9] | [10] | [11]
active: [3] 25.3 µM | [6] 24.1 µM | [13] 18.3 µM and 48.2 µM | [9] 7.2 µM and 38.6 µM | [11] 90.5 µM and 24.6 µM

CC(C)(c1ccc(Oc2ccc(N)cc2)cc1)c1ccc(Oc2ccc(N)cc2)cc1
active: [5] 3.21 µM | [8] 7.23 µM
not listed: [3] | [4] | [7] | [17]
inactive: all other assays above

CCCCC(CC)C(=O)OCCOCCOCCOCCOC(=O)C(CC)CCCC (stereo unspecified)
not listed: [3] | [4] | [5] | [6] | [7] | [12] | [16]
inactive: all other assays above

CCOC=O
active: [1] 59.7 µM
inactive: [2] | [15] | [17] | [3] | [7] | [13] | [9] | [10] | [11]

CCc1ccccc1O
inactive: [1] | [2] | [12] | [3] | [14] | [13] | [9] | [10] | [11]

CCCCCCCCC1CCC(=O)O1 (stereo unspecified)
not listed: [6] | [7] | [8] | [12] | [16] | [17]
inactive: all other assays above

O=C(O)CCC(F)(F)C(F)(F)C(F)(F)C(F)(F)C(F)(F)C(F)(F)F
active: [1] 46.1 µM
inactive: [2] | [15] | [3] | [4] | [6] | [14] | [8] | [9] | [11]

C=Cc1ccc(O)c(OC)c1
not listed: [3] | [4] | [6] | [7] | [8] | [17]
inactive: all other assays above
